Measurements published in article PMC9911399, “Two distinct binding modes provide the RNA-binding protein RbFox with extraordinary sequence specificity”.
Numbering of substitutions follows the chain as printed; changes in the protein carry UniProt numbers. The full ranking holds about 16,000 sequences; the median of “ka relative to ugcaugu” is about 0.0091, and the highest 2% start at about 0.032. The full list was thinned out, with the highest values kept by preference.

T1: RBFOX1 RRM (Homo sapiens, UniProt Q9NWB1 109-208)
T1 sequence: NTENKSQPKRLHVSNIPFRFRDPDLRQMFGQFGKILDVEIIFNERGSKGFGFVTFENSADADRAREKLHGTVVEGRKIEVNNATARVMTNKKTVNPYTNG

B1: ACGCUGG (DNA:RNA)
RNA: GGGAGACCGGAAUUCAGAUUGUCCACGCUGGUUAAAUCCCGUCGUAGCCACCA
DNA 1: CAATCTGAATTCCGGTCTCCC
DNA 2: TGGTGGCTACGACGGGATT
B2: UGGCAAU (DNA:RNA)
RNA: B1 RNA with A25U, C26G, U29A, G30A, G31U
DNA 1: CAATCTGAATTCCGGTCTCCC
DNA 2: TGGTGGCTACGACGGGATT
B3: CACCCCG (DNA:RNA)
RNA: B1 RNA with A25C, C26A, G27C, U29C, G30C
DNA 1: CAATCTGAATTCCGGTCTCCC
DNA 2: TGGTGGCTACGACGGGATT
B4: CUUGCCC (DNA:RNA)
RNA: GGGAGACCGGAAUUCAGAUUGUCCCUUGCCCUUAAAUCCCGUCGUAGCCACCA
DNA 1: CAATCTGAATTCCGGTCTCCC
DNA 2: TGGTGGCTACGACGGGATT
B5: CAAUCGU (DNA:RNA)
RNA: B4 RNA with U26A, U27A, G28U, C30G, C31U
DNA 1: CAATCTGAATTCCGGTCTCCC
DNA 2: TGGTGGCTACGACGGGATT
B6: ACUUACA (DNA:RNA)
RNA: B1 RNA with G27U, C28U, U29A, G30C, G31A
DNA 1: CAATCTGAATTCCGGTCTCCC
DNA 2: TGGTGGCTACGACGGGATT
B7: CACUUGG (DNA:RNA)
RNA: B1 RNA with A25C, C26A, G27C, C28U
DNA 1: CAATCTGAATTCCGGTCTCCC
DNA 2: TGGTGGCTACGACGGGATT
B8: CGUCCGU (DNA:RNA)
RNA: B4 RNA with U26G, G28C, C30G, C31U
DNA 1: CAATCTGAATTCCGGTCTCCC
DNA 2: TGGTGGCTACGACGGGATT
B9: CGGAAUG (DNA:RNA)
RNA: B1 RNA with A25C, C26G, C28A, U29A, G30U
DNA 1: CAATCTGAATTCCGGTCTCCC
DNA 2: TGGTGGCTACGACGGGATT
B10: GGAAUGU (DNA:RNA)
RNA: B1 RNA with A25G, C26G, G27A, C28A, G31U
DNA 1: CAATCTGAATTCCGGTCTCCC
DNA 2: TGGTGGCTACGACGGGATT
B11: UCGAAUC (DNA:RNA)
RNA: B1 RNA with A25U, C28A, U29A, G30U, G31C
DNA 1: CAATCTGAATTCCGGTCTCCC
DNA 2: TGGTGGCTACGACGGGATT
B12: GUAAAUG (DNA:RNA)
RNA: B1 RNA with A25G, C26U, G27A, C28A, U29A, G30U
DNA 1: CAATCTGAATTCCGGTCTCCC
DNA 2: TGGTGGCTACGACGGGATT
B13: AGGAAUC (DNA:RNA)
RNA: B1 RNA with C26G, C28A, U29A, G30U, G31C
DNA 1: CAATCTGAATTCCGGTCTCCC
DNA 2: TGGTGGCTACGACGGGATT
B14: AGGAUUG (DNA:RNA)
RNA: B1 RNA with C26G, C28A, G30U
DNA 1: CAATCTGAATTCCGGTCTCCC
DNA 2: TGGTGGCTACGACGGGATT
B15: UCGAUUG (DNA:RNA)
RNA: B1 RNA with A25U, C28A, G30U
DNA 1: CAATCTGAATTCCGGTCTCCC
DNA 2: TGGTGGCTACGACGGGATT
B16: GUAAUGU (DNA:RNA)
RNA: B1 RNA with A25G, C26U, G27A, C28A, G31U
DNA 1: CAATCTGAATTCCGGTCTCCC
DNA 2: TGGTGGCTACGACGGGATT
B17: CGUAAUG (DNA:RNA)
RNA: B4 RNA with U26G, G28A, C29A, C30U, C31G
DNA 1: CAATCTGAATTCCGGTCTCCC
DNA 2: TGGTGGCTACGACGGGATT
B18: UCGAAUG (DNA:RNA)
RNA: B1 RNA with A25U, C28A, U29A, G30U
DNA 1: CAATCTGAATTCCGGTCTCCC
DNA 2: TGGTGGCTACGACGGGATT
B19: AGGAAUG (DNA:RNA)
RNA: B1 RNA with C26G, C28A, U29A, G30U
DNA 1: CAATCTGAATTCCGGTCTCCC
DNA 2: TGGTGGCTACGACGGGATT

What follows are binders tested against T1, RBFOX1 RRM (assay: EMSA; HiTS-Eq, 1 nM pool, 10 min; buffer printed only for the single-RNA assays: 10 mM Tris pH 7.5, 150 mM NaCl, 3.4 mM EDTA, 0.001% NP-40, 30 C). Conditions: tags: His6 N-terminal (pET28a); label: 5' 32P.
Procedure, shortened: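 Relative association constants, normalised to the cognate motif, were derived by comparing read counts of each RNA species with those of the control reaction. The RNA sequenced was the free fraction, separated by 8% native PAGE after a 10 min equilibration in 50 µL of 1 nM 5′-radiolabelled RNA (7 randomized nucleotides) with increasing concentrations of purified wild-type or mutant RbFox RRM.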

| Binder | binding signal |
| --- | --- |
| B1 | 0.0175 KA relative to UGCAUGU |
| B2 | 0.0132 KA relative to UGCAUGU |
| B3 | 0.002 KA relative to UGCAUGU |
| B4 | 0.00752 KA relative to UGCAUGU |
| B5 | 0.00595 KA relative to UGCAUGU |
| B6 | 0.00166 KA relative to UGCAUGU |
| B7 | 0.0107 KA relative to UGCAUGU |
| B8 | 0.0125 KA relative to UGCAUGU |
| B9 | 0.0596 KA relative to UGCAUGU |
| B10 | 0.0563 KA relative to UGCAUGU |
| B11 | 0.0109 KA relative to UGCAUGU |
| B12 | 0.00894 KA relative to UGCAUGU |
| B13 | 0.0141 KA relative to UGCAUGU |
| B14 | 0.0293 KA relative to UGCAUGU |
| B15 | 0.0206 KA relative to UGCAUGU |
| B16 | 0.0122 KA relative to UGCAUGU |
| B17 | 0.0127 KA relative to UGCAUGU |
| B18 | 0.0323 KA relative to UGCAUGU |
| B19 | 0.0471 KA relative to UGCAUGU |
